Avidin fluor – green autofluorescence of compounds with avidin beads – biophysical, 488/530 nm, flow cytometry, artefact control, profiling panel. AID 1775, 2009. fluorescence (KMESF) at 10 µM. 0.38% of 220,000 active. compound fluorescence 488/530 nm; stronger effect = higher value; in the data active = fluorescence above about 47
RGS7-Gao – RGS7-Galphao binding modulators, primary screen, biochemical, multiplexed bead flow cytometry; Guanine nucleotide-binding protein G(o) subunit alpha (Homo sapiens), P09471; actives lie on both sides; 0.35% of 220,000 active; binding response (% of control), % at 10 µM; AID 1439, 2008; in the data active = binding response below about 49% or above about 150%; inconclusive = no clear call, values can overlap the other calls; inactive = in between;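 note: fluorescent Galphao held in activated GDP-AlF4 state binding bead-coupled RGS7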
Target sequence (P09471 whole entry, looked up): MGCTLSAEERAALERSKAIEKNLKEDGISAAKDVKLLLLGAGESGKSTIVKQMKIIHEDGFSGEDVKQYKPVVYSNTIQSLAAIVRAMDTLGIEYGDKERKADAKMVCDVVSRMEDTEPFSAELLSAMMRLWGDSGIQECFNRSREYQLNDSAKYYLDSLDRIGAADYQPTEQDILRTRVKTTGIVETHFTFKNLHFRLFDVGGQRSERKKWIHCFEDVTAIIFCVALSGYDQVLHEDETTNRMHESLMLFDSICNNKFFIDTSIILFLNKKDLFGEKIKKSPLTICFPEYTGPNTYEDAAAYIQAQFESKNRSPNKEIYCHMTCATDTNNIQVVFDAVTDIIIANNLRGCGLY
GSH bead fluor – compound fluorescence on glutathione beads, profiling panel, artefact control, biophysical, 488/530 nm, flow cytometry | 0.25% of 190,000 active | AID 1776, 2009 | fluorescence (KMESF) at 10 µM | GSH beads flow cytometry, compound fluorescence 488/530 nm; stronger effect = higher value; in the data active = fluorescence above about 89;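 note: glutathione beads carrying GST-tagged Bcl family fusion proteins plus one bare bead set; values are compound well signal with DMSO vehicle wells as background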
RGS4-Gao reg – modulators of RGS4 binding to Galphao, primary screen, biochemical, multiplexed bead flow cytometry. Guanine nucleotide-binding protein G(o) subunit alpha (Homo sapiens), P09471. actives lie on both sides. binding response (% of control), % at 10 µM. 0.33% of 220,000 active; in the data active = binding response below about 49% or above about 150%; inactive = in between;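 note: fluorescent Galphao activated with aluminum fluoride binding bead-coupled RGS4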
RGS16-Gao HTS – modulators of RGS16 binding to Galphao, primary screen, biochemical, human proteins, multiplexed bead flow cytometry | 0.38% of 220,000 active | Regulator of G-protein signaling 16 (Homo sapiens) + Guanine nucleotide-binding protein … | bead-based flow cytometry RGS16-Galphao binding, fluorescence; actives lie on both sides | binding response (% of control), % at 10 µM; call rule not given here;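 note: Galphao activated by GDP with aluminum fluoride before binding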
Target sequence (O15492 whole entry, looked up): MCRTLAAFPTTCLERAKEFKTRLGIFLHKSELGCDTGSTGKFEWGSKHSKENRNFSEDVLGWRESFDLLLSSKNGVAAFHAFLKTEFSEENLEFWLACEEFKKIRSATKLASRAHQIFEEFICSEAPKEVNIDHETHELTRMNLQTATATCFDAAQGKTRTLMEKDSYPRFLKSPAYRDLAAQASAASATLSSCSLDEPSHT
Target sequence (P09471 whole entry, looked up): as the sequence (P09471 whole entry, looked up) above
RGS8-Gao reg – RGS8-Galphao binding modulators, primary screen, biochemical, multiplexed bead flow cytometry. Guanine nucleotide-binding protein G(o) subunit alpha (Homo sapiens), P09471. actives lie on both sides. response (percent of control binding), % at 10 µM. 0.34% of 220,000 active; in the data active = response below about 60% or above about 140%; inactive = in between;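 note: Galphao activated as the GDP aluminium fluoride complex binding bead-coupled RGS8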
Numbers without * were called inactive; ? = inconclusive; . = not tested or not shown; ! = not confirmed by another sample; [ ] = dose if it differs, or a comment. Shown are actives, neighbours in structure and some others; about 1.2% of the full set was active somewhere.

SMILES | Avidin fluor | RGS7-Gao | GSH bead fluor | RGS4-Gao reg | RGS16-Gao HTS | RGS8-Gao reg
CC1(C)Cc2c(sc3c2c(=N)n(Cc2ccco2)c(=O)n3Cc2ccc(F)cc2)CO1 | 22 | 97 | 24 | 98 | 94 | 98
C=CCc1ccccc1OCC(=O)N/N=C/c1ccc(OC(C)=O)cc1OC(C)=O | 4 | 100 | 18 | 100 | 104 | 101
Cc1ccc(CC(=O)NC2CCSC2=O)cc1 (stereo not drawn) | 12 | 103 | 11 | 101 | 110 | 106
CCc1ccc(N2CC(C(=O)Nc3ccc(C)c(S(=O)(=O)N4CCOCC4)c3)CC2=O)cc1 (stereo not drawn) | 5 | 152*[activator] | 34 | 181*[activator] | 168 | 145*[activator]
Oc1ccc(C=Nc2ccc3ncccc3c2)c(O)c1 | 69* | 117 | 17 | 106 | 105 | 100
CCOc1ccc(S(=O)(=O)Nc2ccc(C(=O)N/N=C(\C)c3ccc(-n4ccnc4)cc3)cc2)cc1 | 50* | 143 | 27 | 145 | 162 | 112
COC(=O)CSc1nnc(-c2ccco2)n1Cc1ccco1 | 72* | 127 | 27 | 107 | 119 | 104
CC(Oc1ccc(Cl)cc1Cl)c1nc(-c2ccc(NC(=O)c3cccnc3)cc2)no1 (stereo not drawn) | 13 | 96 | 23 | 98 | 91 | 100
COc1cc(S(=O)(=O)N(Cc2ccccc2)CC2CCCO2)ccc1-n1cnnn1 (stereo not drawn) | 5 | 102 | 27 | 95 | 48 | 86
N/C(=N\O)c1ccc(Cl)cc1Cl | 8 | ? | . | 105 | 100 | 101
CCOC(=O)c1ccc(NC(=S)Nc2ccc3[nH]c(=O)[nH]c3c2)cc1 | 6 | ? | . | 102 | 106 | 106
CCC(Sc1ccc(C(=O)O)cc1)C(=O)O (stereo not drawn) | 50* | 106 | 21 | 102 | 100 | 101
CCOC(=O)CSc1nc2ccccc2c(=O)n1C1CCCC1 | 91* | 132 | 34 | 111 | 107 | 103
Cc1cc(NC(=O)Nc2cc(C)nn2-c2ccccc2)n(-c2ccccc2)n1 | 19 | 101 | 37 | 102 | 105 | 100
Cc1c(N=Cc2c(O)n(Cc3ccco3)c(=O)c3ccccc23)c(=O)n(-c2ccccc2)n1C | 4 | 100 | 136* | 99 | 102 | 101
Cc1ccc(-n2c(SCC(=O)N3CCOCC3)nnc2-c2ccncc2)cc1C | 9 | ? | . | 99 | 96 | 98
CC(O)c1cccc(NC(=O)CCCc2ccccc2)c1 (stereo not drawn) | 6 | 96 | 9 | 101 | 75 | 95
Cc1ccc(C(=O)NCc2cccnc2)cc1S(=O)(=O)Nc1ccccc1 | 11 | 95 | 14 | 99 | 100 | 99
Cc1nnc(NC(=O)CSc2ccc(-c3ccccn3)nn2)s1 | 12 | 102 | 19 | 97 | 101 | 101
CC(C)=CC(=O)OCC(=O)Nc1nc(C)c(Cl)cc1Cl | 8 | 101 | 273* | 101 | 108 | 102
CCCCOCC(O)Cn1c(C)nc2ccccc21 (stereo not drawn) | 9 | 102 | 261* | 106 | 114 | 102
COC(=O)c1sc2ccccc2c1C(=O)OC | 61* | 118 | 17 | 103 | 106 | 99
O=C(CCCn1nnc2ccccc2c1=O)N[C@H](C(=O)O)c1ccccc1 | 49* | ? | . | 117 | 97 | 98
O=C1C(=O)N(CC2CCCO2)C(c2ccccc2[N+](=O)[O-])/C1=C(/O)c1ccccc1 (stereo not drawn) | 21 | 99 | 10 | 101 | 104 | 103
Cc1cc(C(=O)CNCc2ccco2)c(C)n1-c1ccc(F)cc1 | 8 | 108 | 248* | 106 | 101 | 103
SMILES | Avidin fluor | RGS7-Gao | GSH bead fluor | RGS4-Gao reg | RGS16-Gao HTS | RGS8-Gao reg
O=C(COc1ncnc2ccccc12)N1CCN(S(=O)(=O)c2ccc(Cl)cc2)CC1 | 9 | 102 | 264* | 98 | 102 | 100
CC(O)c1cccc(NC(=O)CCC(=O)O)c1 (stereo not drawn) | 6 | 102 | 261* | 99 | 101 | 98
COc1cc(OC)c(-c2c3cc(O)c(=O)cc-3oc3cc(O)c(O)cc23)cc1OC | -1 | -3.2* | 283* | 37* | 30 | 32*
CCCSC1=N/C(=C\c2ccc3c(c2)OCO3)C(=O)S1 | 60* | 110 | 52 | 101 | 104 | 103
O=C(CSc1cccc(C(F)(F)F)c1)N1CCN(S(=O)(=O)c2ccccc2)CC1 | 8 | 90 | 265* | 95 | 96 | 94
CN1/C(=C\C=C2/C(=O)Oc3ccccc3C2=O)C(C)(C)c2ccccc21 | 90* | 142 | 68 | 135 | 133 | 103
Cc1nn(-c2ccccc2)nc1CNS(C)(=O)=O | 6 | ? | . | 102 | 100 | 101
CC1=C(C(=O)OCC2CCCO2)C(c2coc3ccccc3c2=O)C2=C(CC(C)(C)CC2=O)N1 (stereo not drawn) | 9 | 92 | 14 | 95 | 97 | 97
CCc1nc2sc(C)c(C)c2c(=O)n1CCO | 52* | 120 | 28 | 130 | 141 | 105
O=C(O)c1nccnc1C(=O)NCCc1c[nH]c2ccccc12 | 12 | ? | 9 | 101 | 101 | 102
COc1ccc(-c2[nH]nc3c2C(c2ccccc2OC(=O)N2CCOCC2)C(C#N)=C(N)O3)cc1 (stereo not drawn) | 7 | 95 | 36 | 96 | 88 | 97
O=C(COC(=O)c1ccncc1)NCc1ccccc1 | 16 | 99 | 27 | 99 | 101 | 100
CC1=NCCN1CCNC(=O)Nc1ccc(F)cc1 | 8 | ? | . | 120 | 109 | 113
COc1ccc(NC(=O)Nc2ncccc2C)cc1 | 24 | 103 | 12 | 104 | 108 | 106
Nc1[nH]nc2nc(N3CCCC3)nc(-c3ccccc3)c12 | 3 | 96 | 33 | 98 | 102 | 100
COc1cccc(OCC(=O)NNC(=S)Nc2ccc(Cl)cc2Cl)c1 | 8 | 97 | 22 | 98 | 102 | 100
Cc1ccc(N=Nc2ccc(O)c3ncccc23)cc1C | 10 | 92 | 10 | 96 | 100 | 99
C/C(=N\NC(=O)CSc1nc2ccccc2s1)c1ccco1 | 29 | 112 | 408* | 121 | 115 | 99
CCOC(=O)/C=C(\C)Nc1cc(C)nn1-c1ccccc1 | 0 | 11* | 22 | 23* | -13 | 8.3*
Cc1ccc(S(=O)(=O)Nc2nc(C)c(NC(=O)OCCCl)s2)cc1 | 62* | 105 | 27 | 121 | 135 | 109
Cc1onc(-c2c(F)cccc2Cl)c1C(=O)OCC(=O)Nc1c(C)n(C)n(-c2ccccc2)c1=O | 6 | 98 | 279* | 97 | 100 | 100
CCn1c(C)cc2c(c1=O)C(c1ccc3c(c1)OCO3)C(C#N)=C(N)O2 (stereo not drawn) | 63* | 114 | 17 | 105 | 106 | 103

Screens deposited in PubChem BioAssay by NMMLSC.
